Where “and” joins values, the source holds several entries; their conditions need not be identical. Equal entries are not always repeated. In all, about 5,500 compounds went through this assay and about 2,000 (36%) were called active. Another 18% or so got no clear call; they are omitted. Rule as the data show it: active = normalized growth mostly below about 0.91 (no sharp cut-off); inconclusive = no clear call, values can overlap the other calls; inactive = mostly above about 0.92. Some of the results follow.
Experiment: chemical genetic growth profiling, strain panel (AID 1159580);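 also: tested at 20 µM; growth read once vehicle control cultures reached saturation at 30 °C; 1 = growth at the plate median or of vehicle wells; lower values mean less growth of the strain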
Settings: growth OD
[1] = S. cerevisiae deletion strains, locus YAL013W, strain DEP1, active compounds read low
[2] = S. cerevisiae deletion strains, locus YGR078C, strain PAC10, active compounds read low
[3] = S. cerevisiae deletion strains, locus YGR229C, strain SMI1, active compounds read low
[4] = S. cerevisiae deletion strains, locus YJR075W, strain HOC1, active compounds read low
[5] = S. cerevisiae deletion strains, locus YMR263W, strain SAP30, active compounds read low
[6] = S. cerevisiae deletion strains, locus YNL128W, strain TEP1, active compounds read low
[7] = S. cerevisiae deletion strains, locus YNL153C, strain GIM3, active compounds read low
[8] = S. cerevisiae deletion strains, locus YNL322C, strain KRE1, active compounds read low
[9] = S. cerevisiae deletion strains, locus YPL055C, strain LGE1, active compounds read low

Measured: normalized growth

CC(=O)N1CCN(c2ccc(OC[C@H]3CO[C@](Cn4ccnc4)(c4ccc(Cl)cc4Cl)O3)cc2)CC1
active: [1] 0.0911 | S. cerevisiae deletion strains, locus YAL040C, strain CLN3, active compounds read low 0.208 | S. cerevisiae deletion strains, locus YCL061C, strain MRC1 (second series), active compounds read low 0.0612 | S. cerevisiae deletion strains, locus YDR363W, strain ESC2, active compounds read low 0.103 | S. cerevisiae deletion strains, locus YER002W, strain NOP16, active compounds read low 0.137 | [2] 0.139 | [3] 0.0746 | [4] 0.0931 | [5] 0.588 | [6] 0.16 | [7] 0.14 | S. cerevisiae deletion strains, locus YNL175C, strain NOP13, active compounds read low 0.133 | S. cerevisiae deletion strains, locus YNL197C, strain WHI3, active compounds read low 0.147 | S. cerevisiae deletion strains, locus YNL224C, strain SQS1, active compounds read low 0.18 | [8] 0.0931 | S. cerevisiae deletion strains, locus YOR083W, strain WHI5 (second series), active compounds read low 0.175 | [9] 0.104

CC(=O)[C@@]1(O)CCC2C3C=C(Cl)C4=CC(=O)[C@@H]5CC5[C@]4(C)C3CC[C@@]21C (some centres undefined)
inactive: [1] 1.02 | S. cerevisiae deletion strains, locus YBR021W, strain FUR4, active compounds read low 0.996 | S. cerevisiae deletion strains, locus YBR229C, strain ROT2, active compounds read low 1.01 | S. cerevisiae deletion strains, locus YCL029C, strain bik1, active compounds read low 1.02 | S. cerevisiae deletion strains, locus YDL035C, strain GPR1, active compounds read low 1 | S. cerevisiae deletion strains, locus YDL074C, strain BRE1, active compounds read low 0.991 | S. cerevisiae deletion strains, locus YDL101C, strain DUN1, active compounds read low 1.01 | S. cerevisiae deletion strains, locus YDL134C, strain PPH21, active compounds read low 1.01 | S. cerevisiae deletion strains, locus YDL185W, strain tfp1, active compounds read low 1.01 | S. cerevisiae deletion strains, locus YDL192W, strain arf1, active compounds read low 0.998 | S. cerevisiae deletion strains, locus YDR101C, strain arx1, active compounds read low 1.01 | S. cerevisiae deletion strains, locus YDR150W, strain NUM1, active compounds read low 1.02 | S. cerevisiae deletion strains, locus YDR162C, strain NBP2, active compounds read low 1 | S. cerevisiae deletion strains, locus YDR318W, strain mcm21, active compounds read low 1 | S. cerevisiae deletion strains, locus YDR388W, active compounds read low 1.01 | S. cerevisiae deletion strains, locus YDR502C, strain sam2, active compounds read low 1.01 | S. cerevisiae deletion strains, locus YEL061C, strain CIN8, active compounds read low 1.01 | S. cerevisiae deletion strains, locus YER110C, active compounds read low 1.02 | S. cerevisiae deletion strains, locus YER155C, strain BEM2, active compounds read low 0.998 | S. cerevisiae deletion strains, locus YER167W, strain BCK2, active compounds read low 0.988 | S. cerevisiae deletion strains, locus YGL078C, strain dbp3, active compounds read low 1 | S. cerevisiae deletion strains, locus YGL086W, strain mad1, active compounds read low 1.01 | S. cerevisiae deletion strains, locus YGL248W, strain PDE1, active compounds read low 1 | [2] 0.999 | S. cerevisiae deletion strains, locus YGR135W, strain pre9, active compounds read low 1.01 | [3] 1.01 | S. cerevisiae deletion strains, locus YGR252W, strain gcn5, active compounds read low 0.952 | S. cerevisiae deletion strains, locus YHR030C, strain SLT2, active compounds read low 1.01 and 1.03 | S. cerevisiae deletion strains, locus YHR079C, strain IRE1 (second series), active compounds read low 1.02 | S. cerevisiae deletion strains, locus YHR079C, strain IRE1, active compounds read low 1.05 | S. cerevisiae deletion strains, locus YHR094C, strain hxt1, active compounds read low 1.01 | S. cerevisiae deletion strains, locus YHR129C, strain ARP1, active compounds read low 1 | S. cerevisiae deletion strains, locus YHR200W, strain rpn10, active compounds read low 1.02 | S. cerevisiae deletion strains, locus YIL066C, strain RNR3, active compounds read low 1.01 | S. cerevisiae deletion strains, locus YIL073C, strain SPO22, active compounds read low 1.01 | S. cerevisiae deletion strains, locus YIL125W, strain kgd1, active compounds read low 1.01 | S. cerevisiae deletion strains, locus YIR030C, strain dcg1, active compounds read low 1.02 | S. cerevisiae deletion strains, locus YJL095W, strain BCK1, active compounds read low 1.02 and 1.03 | S. cerevisiae deletion strains, locus YJL134W, strain LCB3, active compounds read low 1.01 | S. cerevisiae deletion strains, locus YJL168C, strain set2, active compounds read low 1.01 | S. cerevisiae deletion strains, locus YJL187C, strain SWE1 (second series), active compounds read low 1.02 | S. cerevisiae deletion strains, locus YJR043C, strain POL32, active compounds read low 1 | S. cerevisiae deletion strains, locus YJR066W, strain TOR1, active compounds read low 0.95 | [4] 1.03 | S. cerevisiae deletion strains, locus YKL009W, strain mrt4, active compounds read low 0.999 | S. cerevisiae deletion strains, locus YKL068W, active compounds read low 1.01 | S. cerevisiae deletion strains, locus YKL085W, strain MDH1 (second series), active compounds read low 0.999 | S. cerevisiae deletion strains, locus YKL085W, strain MDH1, active compounds read low 0.999 | S. cerevisiae deletion strains, locus YKL190W, strain CNB1, active compounds read low 1.01 | S. cerevisiae deletion strains, locus YKR001C, strain vps1, active compounds read low 0.995 | S. cerevisiae deletion strains, locus YLR039C, strain RIC1, active compounds read low 0.984 | S. cerevisiae deletion strains, locus YLR058C, strain SHM2, active compounds read low 1.01 | S. cerevisiae deletion strains, locus YLR102C, strain apc9, active compounds read low 1.01 | S. cerevisiae deletion strains, locus YLR113W, strain HOG1, active compounds read low 0.974 | S. cerevisiae deletion strains, locus YLR262C, strain YPT6, active compounds read low 1 | S. cerevisiae deletion strains, locus YLR268W, strain sec22, active compounds read low 1.02 | S. cerevisiae deletion strains, locus YLR330W, strain CHS5, active compounds read low 1.01 | S. cerevisiae deletion strains, locus YLR342W, strain FKS1 (second series), active compounds read low 1.01 | S. cerevisiae deletion strains, locus YLR371W, strain rom2, active compounds read low 1.02 | S. cerevisiae deletion strains, locus YLR418C, strain cdc73, active compounds read low 0.993 | S. cerevisiae deletion strains, locus YML016C, strain PPZ1, active compounds read low 1.02 | S. cerevisiae deletion strains, locus YML032C, strain rad52, active compounds read low 1.02 | S. cerevisiae deletion strains, locus YML124C, strain tub3, active compounds read low 1.01 | S. cerevisiae deletion strains, locus YMR078C, strain ctf18, active compounds read low 1 | S. cerevisiae deletion strains, locus YMR223W, strain ubp8, active compounds read low 1.01 | [5] 1.02 | S. cerevisiae deletion strains, locus YMR307W, strain GAS1, active compounds read low 0.943 | S. cerevisiae deletion strains, locus YNL067W, strain RPL9B, active compounds read low 1.02 | [6] 1.03 | [7] 1.01 | S. cerevisiae deletion strains, locus YNL183C, strain NPR1, active compounds read low 0.958 | S. cerevisiae deletion strains, locus YNL233W, strain BNI4, active compounds read low 0.987 | S. cerevisiae deletion strains, locus YNL250W, strain rad50, active compounds read low 1.01 | S. cerevisiae deletion strains, locus YNL271C, strain bni1, active compounds read low 1.01 | S. cerevisiae deletion strains, locus YNL298W, strain CLA4, active compounds read low 1.01 | S. cerevisiae deletion strains, locus YNL307C, strain MCK1, active compounds read low 1 | [8] 1.01 | S. cerevisiae deletion strains, locus YNR052C, strain pop2, active compounds read low 1.01 | S. cerevisiae deletion strains, locus YOL006C, strain TOP1, active compounds read low 1.02 | S. cerevisiae deletion strains, locus YOL012C, strain htz1 1.53 | S. cerevisiae deletion strains, locus YOL147C, strain pex11, active compounds read low 1 | S. cerevisiae deletion strains, locus YOR061W, strain CKA2, active compounds read low 1.01 | S. cerevisiae deletion strains, locus YOR069W, strain VPS5, active compounds read low 1.01 | S. cerevisiae deletion strains, locus YOR136W, strain idh2, active compounds read low 1 | S. cerevisiae deletion strains, locus YOR144C, strain elg1, active compounds read low 1 | S. cerevisiae deletion strains, locus YOR184W, strain ser1, active compounds read low 1 | S. cerevisiae deletion strains, locus YOR231W, strain MKK1, active compounds read low 1.01 | S. cerevisiae deletion strains, locus YOR316C, strain cot1, active compounds read low 1.01 | [9] 1.01 | S. cerevisiae deletion strains, locus YPL241C, strain CIN2, active compounds read low 1.01 | S. cerevisiae deletion strains, locus YPL256C, strain CLN2, active compounds read low 1.04 | S. cerevisiae deletion strains, locus YPR119W, strain clb2, active compounds read low 1 | S. cerevisiae deletion strains, locus YPR141C, strain kar3, active compounds read low 0.998 | S. cerevisiae deletion strains, locus YPR163C, strain tif3, active compounds read low 1.01 | S. cerevisiae deletion strains, locus YPR167C, strain met16, active compounds read low 1.01 | S. cerevisiae deletion strains, strain wtn01, active compounds read low 1.02 | S. cerevisiae strains, strain wild type, active compounds read low 1
